G9a inh – inhibitors of human histone lysine methyltransferase G9a | Q96KQ7 | G9a H3K9 monomethylation, AlphaScreen, 2 h | 350,000 compounds, 8.8% hits | Potency, µM (doses to about 102 µM), for inactives: top-dose activity, negative = inhibition, hits mostly inhibitors; note: % is set by controls: 0 for no effect and ±100 for the full control effect; nearly all actives have a fitted effect of over 75% in size
Target sequence (Q96KQ7 913-1193 limits assumed): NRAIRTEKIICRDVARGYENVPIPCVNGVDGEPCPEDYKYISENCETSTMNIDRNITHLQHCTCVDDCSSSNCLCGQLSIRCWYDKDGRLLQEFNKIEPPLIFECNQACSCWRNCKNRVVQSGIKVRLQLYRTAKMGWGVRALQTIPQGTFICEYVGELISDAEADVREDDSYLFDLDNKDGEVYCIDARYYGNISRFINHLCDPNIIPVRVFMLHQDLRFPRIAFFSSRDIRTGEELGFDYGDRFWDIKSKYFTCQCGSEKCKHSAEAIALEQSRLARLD
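Enzyme 20 nM + cpd, 15 min RT; add b-H3K9 pep 500 nM / SAM 20 uM; 2 h RT; anti-H3K9me1 Ab 0.5 ug/mL + SA donor / anti-rabbit acceptor beads 20 ug/mL each, 10 min; AlphaScreen read.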
ALOX12 inh – blocks human arachidonate 12S-lipoxygenase. Potency, µM (titrated, usually from 108 µM), inactives show top-dose activity change, negative = inhibition, usual class: inhibitors. 580,000 compounds, 1.1% hits. purified 12hLO, xylenol orange hydroperoxide absorbance; note: % is set by controls: 0 for no effect and ±100 for the full control effect
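Purified human 12hLO (150 nM final) in 25 mM Hepes, 0.01% Triton X-100, pH 7.0 was preincubated 15 min at room temperature with compound. Then 40 uM arachidonic acid was added, 30 min. Hydroperoxide was read by Fe-XO absorbance ratio 573/405 nm.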
Sfp inh – Sfp phosphopantetheinyl transferase inhibition. Biochemical Sfp PPTase activity, qHTS. 310,000 compounds, 3.5% hits. Potency, µM, for inactives: largest response in the series, negative = inhibition, usual class: inhibitors. Q9F4F7. AID 1490;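 note: the enzyme is Sfp with the accession as filed and its product quenches rhodamine fluorescence; 0% = enzyme reaction without inhibitor and -100% = no enzyme wells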
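Buffer: 50 mM Hepes-Na pH 7.6, 10 mM MgCl2, 0.01% Nonidet P-40, 0.01% BSA. Enzyme 15 nM, pre-exposed to compound 15 min; substrates then added and fluorescence change tracked over 30 min.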
GRP78 ERSR act – inducers of ER stress response in human glioma cells. Potency, µM, inactives show at the highest dose activation, most hits filed as activators. U87-MG GRP78 promoter luciferase reporter, 16 h. AID 602332. 420,000 compounds, 0.02% hits; note: series mostly up to about 76 µM; % of control where 0% means no effect; nearly all actives have a fitted effect of over 35% in size
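ERSR induction read as luciferase luminescence (Bright-Glo, 10 min at room temperature) in stably transfected human U87-MG glioma cells exposed to compounds for 16 h, using GRP78 as sensor.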
VDR inhibitor – inhibitors of human vitamin D receptor. P11473. VDR-SRC2-3 peptide fluorescence polarization, 2 h. Potency, µM, inactives show max response, negative = inhibition, most hits filed as inhibitors. 400,000 compounds, 0.93% hits. AID 504847; note: % is set by controls: 0 for no effect and ±100 for the full control effect
Target sequence (P11473 whole entry, looked up): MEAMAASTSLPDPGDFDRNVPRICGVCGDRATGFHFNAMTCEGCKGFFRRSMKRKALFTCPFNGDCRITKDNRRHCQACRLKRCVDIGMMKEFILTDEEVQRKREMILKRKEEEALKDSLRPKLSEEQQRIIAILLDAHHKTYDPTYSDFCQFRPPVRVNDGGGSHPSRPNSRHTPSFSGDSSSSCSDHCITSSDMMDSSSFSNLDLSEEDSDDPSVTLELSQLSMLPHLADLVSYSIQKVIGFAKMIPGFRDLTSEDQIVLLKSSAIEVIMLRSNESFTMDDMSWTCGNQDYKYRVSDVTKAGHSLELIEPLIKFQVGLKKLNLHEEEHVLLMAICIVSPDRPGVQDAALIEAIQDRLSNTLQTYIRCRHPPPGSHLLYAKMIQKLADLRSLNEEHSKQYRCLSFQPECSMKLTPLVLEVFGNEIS
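Inhibition of the VDR/SRC2-3 peptide interaction is quantified by fluorescence polarization. Compounds (23 nl, pintool) incubate with the reagents for 2 hours at ambient room temperature.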
Starred values were filed as active, the others as inactive; ? = inconclusive; . = no result shown; [ ] = another dose, or the depositor's remark. The full list was thinned out, with hits kept by preference. Calls come from the whole dose curve; as a rule, active = well fitted curve in the direction sought with a large enough effect; inconclusive = small, poorly fitted or top-dose-only effect, or another doubt; inactive = no such curve, though single readings can be large; an effect the other way counts as inactive or inconclusive. Potency is the fitted concentration of half-maximal effect.

SMILES	G9a inh	ALOX12 inh	Sfp inh	GRP78 ERSR act	VDR inhibitor
CCN(CC)C(CNC(=O)c1nc(-c2ccccc2)oc1C)c1ccccc1 (stereo not drawn)	.	11.6%	.	.	.
COC(=O)CCC(=O)Nc1ccc(Cl)c(Cl)c1	4.6%	-23.3%	7.1%	0.6%	-1.1%
C=CCC1NS(=O)(=O)OCC1NC(=O)OCC(Cl)(Cl)Cl (stereo not drawn)	19.4%	9.3%	18.9%	-2.0%	-8.0%
CNc1ccc(C)cc1C(=O)N1CCC2(CCCN(C)CC2)CC1	.	4.6%	.	.	.
Cc1cc[n+](-c2[nH]c(=O)sc2/C=N/NC([S-])=Nc2ccccc2)cc1	28.2µM*	-26.4%	-20.8%	-3.2%	-26.6%
Cc1c(O)ccc2c(COC(=O)Cc3n[nH]c(=O)c4ccccc34)cc(=O)oc12	.	-6.3%	.	.	.
Nc1cccc(S(N)(=O)=O)c1	.	13.2%	.	.	.
COC[C@H]1CCCN1C(=O)C[C@@H]1O[C@H](CNS(=O)(=O)c2ccccc2)[C@@H](O)[C@H]1O	.	39.8µM*	.	.	.
COc1ccc(C(=O)c2ccc(OC)c(OC)c2)cc1OC	99.2%[59 µM]	-6.1%	16.0%	-2.0%	2.1%
CCCCOc1ccc(C(=O)NNC(=S)NC(=O)CC)cc1	20µM*	.	-5.0%	-0.1%	?
CCOC(=O)C1=C(C)NC(=S)NC1c1ccc(-c2cccc(Cl)c2C)o1 (stereo not drawn)	26.6%[0.501 µM]	?	56.2µM*	-12.0%	79.4µM*
Cn1cccc1C(=O)OCc1cc(Cl)cc2c1OCOC2	?	?	70.8µM*	-3.8%	4.9%
CCOC(=O)c1cc(-c2ccccc2)n(-c2cccc(C(=O)NC(C)(C)C)c2)c1C	?	-7.0%	.	-3.9%	0.8%
CCOc1cc(/C=C2/C(=N)N3C(=NC2=O)SN=C3S(=O)(=O)CC)ccc1OC(=O)c1ccco1	39.8µM*	?	10.6%	0.6%	89.1µM*
CC(=O)N1CCC2(CC1)C(C#N)=C(N)Oc1c2sc2nc(C)cc(C)c12	11.2µM*	-13.3%	-29.1%	4.3%	1.2%
Cn1nc(C(=O)NCc2ccc(CN3CCCC3)cc2)c2ccccc2c1=O	.	20.8%	.	.	.
O=Cc1ccc(OCc2ccc(Br)cc2)c(Cl)c1	.	-11.1%	.	.	.
CCOC(=O)C1CCN(S(=O)(=O)c2ccc3c(c2)CCCN3C(C)=O)CC1	-7.4%	-20.7%	5.7%	-1.6%	19.8%
COc1ccccc1-c1cc(C(=O)O)c2cc(C)cc(C)c2n1	.	28.2µM*	.	.	.
S=C(c1ccc(-c2ccc(Br)cc2)o1)N1CCCCC1	79.4µM*	-29.9%	13.3%	2.2%	-13.2%
COCCN1CCCCCC(O)c2cc(C(=O)NCCc3c[nH]c4ccccc34)ccc21 (stereo not drawn)	.	18.5%	.	.	.
CN(CCc1noc(COc2cccc(C(F)(F)F)c2)n1)C(=O)c1cccc(Cl)c1	.	-5.3%	.	.	.
COc1ccc(/C=N/n2c(-c3cc(C)[nH]n3)n[nH]c2=S)cc1	2.24µM*	?	-28.0%	-3.2%	-15.3%
CC(C)Oc1ccccc1OCCN(C)C	12.6µM*	?	-54.4%	-3.6%	-10.5%
COc1ccccc1NC(=O)c1cc2cc3ccc(OC)c(Cl)c3nc2s1	28.2µM*	?	.	-0.2%	0.7%
SMILES	G9a inh	ALOX12 inh	Sfp inh	GRP78 ERSR act	VDR inhibitor
CC(C(=O)N1CCCN(c2cc(-c3ccc(Cl)cc3)[nH]n2)CC1)c1ccccc1 (stereo not drawn)	.	-3.1%	.	.	.
CCOc1cc(/C=C2/NC(=O)NC2=O)ccc1OCc1cccc(F)c1	.	0.8%	.	.	.
O=C1c2ccccc2C(=O)N1/N=C/c1ccc(O)c(O)c1O	?	.	7.94µM*	2.2%	79.4µM*
CCCN(CCC)CC(O)CN(c1ccccc1)S(=O)(=O)c1ccc(C)cc1 (stereo not drawn)	7.1%	-5.9%	11.0%	-2.2%	5.5%
COc1ccc(CN=C2NN=C(c3ccc(Cl)cc3)CS2)cc1	?	-5.2%	-14.0%	-4.4%	0.5%
CCN(CC)Cc1oc(CO)cc(=O)c1O	12.6µM*	31.6µM*	-10.7%	-6.3%	6.9%
Cc1ccc(CNC(=O)c2ccc(CNS(=O)(=O)c3ccc4c(c3)C(C)(C)C(=O)N4C)cc2)o1	44.7µM*	4.7%	50.1µM*	-1.2%	-10.8%
CCOc1cc(C(=S)N2CCOCC2)ccc1OC(=O)c1ccc(C)cc1	44.7µM*	-15.0%	-9.5%	-5.4%	2.9%
O=C(C[C@@H]1O[C@H](CNS(=O)(=O)c2ccccc2)[C@@H](O)[C@H]1O)N1CCN(c2ccccc2)CC1	.	6.0%	.	.	.
CN(C)c1ccc(CCc2ccc(N)cc2)cc1	.	90.4%	.	-12.1%	-1.6%
Cc1cc(N2C(=O)C(O)=C(C(=O)c3cc4ccccc4o3)C2c2ccc([N+](=O)[O-])cc2)no1 (stereo not drawn)	44.7µM*	?	18.0%	-2.6%	-5.2%
CCOC(=O)CCNC(=O)N1c2ccccc2CC1c1nc(C(C)C)no1 (stereo not drawn)	.	70.1%	.	.	.
N=c1c2c3c(sc2nc2n1CCCCC2)CCCCC3	50.1µM*	0.0%	-18.8%	11.9%	0.1%
O=C(Nc1ccc(Cl)c(Cl)c1)C1C2C=CC3(O2)C1C(=O)N(CCN1CCCCC1)C3C(=O)NC1CCCCC1 (stereo not drawn)	44.7µM*	1.5%	6.4%	-2.8%	25.8%
Oc1ccc(/C=N/N(c2ccccc2)c2ccccc2)c(O)c1O	14.1µM*	11.2µM*	-41.4%	.	.
COc1ccccc1NC(=O)c1ccc(-n2cccn2)cc1	.	0.7%	.	.	.
CC(=O)NC(C)(C)C(=O)NCCC(c1ccccc1)c1ccccc1	.	34.7%	.	.	.
Cc1ccc2c(cnn2C(=O)CCC(=O)NCc2cccc(Cl)c2)c1	44.7µM*	26.9%	-23.5%	1.7%	-7.3%
Nn1c(-c2ccccc2)nc2cc(Cl)ccc2c1=O	44.7µM*	8.2%	11.7%	1.6%	-5.8%
c1coc(-c2nnc(-c3ccco3)nn2)c1	20µM*	?	-65.1%	4.0%	89.1µM*

Source: PubChem BioAssay (National Center for Advancing Translational Sciences (NCATS))
